We go through 15 compounds from PubChem BioAssay (NCI).

Holding throughout (test): NCI-60 one-dose screen, 48 h (100 = growth as untreated, 0 = no growth, -100 = all killed)
Common to all, as to details: 10 µM unless noted

For test [1], the system named is SR leukemia.
The subject of test [2] is RPMI-8226 leukemia.
Test [3] concerns OVCAR-8 ovarian.
For test [4], the system named is OVCAR-5 ovarian.
For test [5], the system named is SK-OV-3 ovarian.
Test [6] concerns IGROV1 ovarian.
The subject of test [7] is OVCAR-3 ovarian.
For test [8], the system named is HS 578T breast.
Test [9] deals with NCI/ADR-RES ovarian.

About 83,000 compounds went through this panel and 20% of them were active in at least one assay; those are over-represented in the sample as a whole.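 Interpretation: 100, growth as untreated; towards 0, rising growth inhibition; 0, no net growth; 0 to -100, cell death. Compounds scoring below 10 were considered active.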 Unmarked numbers belong to inactive results. Activity calls are given as the source filed them.

Take `O=C(NC1=CC(=O)c2ccccc2C1=O)c1ccccc1`: the growth is -0.906% (active) in [1]; 4.25% (active) in test [2]; 22.4% in test [3]; 42.2% in test [4]; 32% in [5]; -30.1% (active) in [6]. For the same compound, the results for the growth in test [7], in test [8] and in test [9] were -82.5% (active), 25.3% and 16.6%, respectively.

Regarding `CC1=CC(=O)N(c2cccc3c(N4C(=O)C=C(C)C4=O)cccc23)C1=O`, the growth in test [1] is -21.1% (active); in test [2] it was 21.5%; in test [3], 80.3%; in test [4], 109%; in [5] it was 108%; in test [6] it was 76.3%. The growth is -16.2% (active) in test [7], 110% in test [8] and 78.3% in test [9].

As to `CC(=O)Oc1ccccc1C(=O)/C=C/c1cccc([N+](=O)[O-])c1`, the growth is -30.8% (active) in test [1]; -17.4% (active) in test [2]; 77.7% in [3]; 110% in test [4]; 102% in [5]; 37.3% in test [6]. Besides, the growth in [7] was 66.4%; in [8], 71.2%; in test [9] it was 74.3%.

For `Clc1ccc2[nH]cc(-c3nc(-c4c[nH]c5ncccc45)cs3)c2c1`, the growth is 9.06% (active) in [1]; 37.6% in [2]; 46.2% in test [3]; 80.6% in test [4]; 59.6% in [5]; 32.8% in test [6]. The growth in test [7] is 55.9%; in test [8], 75.7%; in test [9], 38.7%.

In the case of `Cn1cc(-c2nc(-c3c[nH]c4ncccc34)cs2)c2cc(F)ccc21`, the growth in test [1] was 13.7%; in test [2], 36.4%; in [3], 51.4%; in test [4] it was 21.4%; in test [5] it was 55.9%; in [6], 26.5%. Further, the growth is 21% in test [7], 66.8% in test [8] and 8.92% (active) in test [9].

For `N#CC1C(=N)Cc2ccccc2-c2ccccc21` (stereo not given), the growth in test [1] is 26.7%; in [2], 52.3%; in test [3], 63.1%; in test [4], 88.3%; in test [5], 66.7%; in test [6] it was 45.7%. The growth in test [7] was 41.6%; in test [8], 36.5%; in test [9], 1.44% (active).

Take `C/C(=N\NC(=O)C(C)SC(C)C(=O)N/N=C(\C)c1cccnc1)c1cccnc1` (stereo not given): the growth in test [1] is 79.6%; in test [2], 101%; in [3] it was 109%; in test [4], 110%; in test [5] it was 109%; in [6], 102%. Also, the growth in [7] was 114%; in test [8] it was 101%; in test [9] it was 108%.

On to `Fc1cccc(-c2[nH]nc3nc(Nc4cccnc4)sc23)c1`, for which the growth in test [1] was 15%; in test [2], 27.2%; in [3], 54%; in test [4], 86.9%; in test [5], 41%; in test [6], 51.4%. Besides, the growth in [7] was -18.3% (active); in test [8] it was 69.4%; in test [9] it was 21.6%.

As for `COc1cc2[nH]c(C(=O)c3cc(OC)c(OC)c(OC)c3)c(N)c2cc1C#CC1CC1`, the growth in test [1] was 13.4%; in test [2], 47.6%; in test [3], 55.7%; in [4], 38.4%; in test [5], 32.4%; in test [6], 42.1%. Further, the growth is 2.8% (active) in test [7], -1.8% (active) in test [8] and 27.7% in test [9].

Regarding `Cn1cc(-c2nc(-c3cn(C)c4ncccc34)cs2)c2cc(F)ccc21`, the growth was 22.4% in test [1]; 38% in [2]; 54.6% in [3]; 56.3% in test [4]; 57.4% in test [5]; 44.2% in test [6]. The growth was 1.46% (active) in test [7], 76.4% in test [8] and 10.8% in [9].

As for `Cn1cc(-c2csc(-c3c[nH]c4ccccc34)n2)c2cccnc21`, the growth in [1] was 27.4%; in test [2], 21.3%; in test [3], 39.2%; in test [4], 54%; in [5], 28.9%; in [6], 42%. The growth in test [7] is -14.9% (active); in [8] it was 60.5%; in [9] it was 0.975% (active).

Regarding `O=C(O)c1cccc2c1Cc1cc([N+](=O)[O-])ccc1-2`, the growth in [1] is 89%; in [2], 100%; in test [3], 108%; in test [4] it was 106%; in test [5], 107%; in test [6], 92.3%. In addition, the growth is 115% in [7], 95% in test [8] and 100% in [9].

On to `CC(C)=CCC/C(C)=C/CC/C(C)=C/CC/C(C)=C/CSC[C@H](NC(=O)CCCCCN1CCN(C)CC1)C(=O)NC1CCCCC1`, for which the growth in test [1] was 2.5% (active); in test [2], 63.4%; in test [3] it was 90.3%; in test [4], 85%; in [5], 96.5%; in test [6] it was 80.6%. Besides, the values for the growth in test [7], in test [8] and in test [9] were 91.1%, 95.7% and 86.9%, respectively.

Regarding `O=[N+]([O-])c1cccc(/C=N\Nc2ccccc2)c1`, the growth is 89.6% in [1]; 86.5% in test [2]; 63.8% in [3]; 74.7% in test [4]; 95.8% in [5]; 60.1% in test [6]. Moreover, the results for the growth in [7], in [8] and in [9] were 73.1%, 71.7% and 48.7%, respectively.

In the case of `Nc1c(Cl)cc(N=Nc2ccccc2)cc1Cl`, the growth is 85.4% in test [1]; 89.9% in test [2]; 104% in test [3]; 31.5% in test [4]; 99% in test [5]; 12.5% in test [6]. Further, the growth in test [7] was 84.6%; in test [8] it was 94.8%; in test [9], 100%.
